Data: the supplement of paper PMC10849652
Targets with a hit are over-represented here; the source holds about 8,800 in all. About 0.5% of all pairs of compound and target were hits. A number with no mark means an inactive call.

What was measured:
Experiment in all cases: log2 fold change, soluble protein after heating vs DMSO (PISA); higher = thermal stabilisation; K562 lysate, 10 uM; active = over 0.2 and 3.5 SD of the protein, either way, in both replicates (recomputed)
[1] = compound: Cc1cn(-c2cc(NC(=O)c3ccc(C)c(Nc4nccc(-c5cccnc5)n4)c3)cc(C(F)(F)F)c2)cn1 [nilotinib]
In short: (§1)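 Following dounce homogenisation of K562 pellets in PBS pH 7.4 with 1 mM MgCl2, crude extract at 1 mg/mL protein was incubated for 30 min with 10 μM compound. Aliquots were then heated for 3 min over 48°C-58°C and pooled, NP-40 was added to 0.5% at 4°C, and soluble protein was recovered as the supernatant at 21,000xg for 90 min. Channel-sum-equalised TMTpro 16plex LC-MS/MS quantified this protein. Each value, from duplicates, is a log-two fold change in thermal stability relative to solvent controls.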

[2] = compound: Cc1nc(Nc2n[nH]c3c2CN(C(=O)N[C@H](CN(C)C)c2ccccc2)C3(C)C)c2sccc2n1
In short: as §1

[3] = compound: Cc1nc(Nc2ncc(C(=O)Nc3c(C)cccc3Cl)s2)cc(N2CCN(CCO)CC2)n1 [dasatinib]
In short: as §1

[4] = compound: Cc1ncc(-c2ccnc(Nc3ccc(S(C)(=O)=O)cc3)n2)n1C(C)C
In short: as §1

[5] = compound: Cn1cc(-c2ccc3c(c2)CCN3C(=O)Cc2cccc(C(F)(F)F)c2)c2c(N)ncnc21
In short: as §1

[6] = compound: Cn1cc(CNCC2CCN(c3ncc(C(=O)NO)cn3)CC2)c2ccccc21 [quisinostat]
In short: as §1

[7] = compound: Cn1cncc1[C@@](N)(c1ccc(Cl)cc1)c1ccc2c(c1)c(-c1cccc(Cl)c1)cc(=O)n2C [tipifarnib]
In short: as §1

[8] = compound: NC(=O)Nc1cc(-c2cccc(F)c2)sc1C(=O)N[C@H]1CCCNC1
In short: as §1

[9] = compound: NC(=O)c1cnc(N[C@@H]2CCCC[C@@H]2N)nc1Nc1cccc(-n2nccn2)c1
In short: as §1

[10] = compound: NC1(c2ccc(-c3nc4ccn5c(=O)[nH]nc5c4cc3-c3ccccc3)cc2)CCC1
In short: as §1

[11] = compound: NCC(=O)Nc1ccc(-n2nc(C(F)(F)F)cc2-c2ccc3c(ccc4ccccc43)c2)cc1
In short: as §1

[12] = compound: O=C(CCCCCCC(=O)Nc1ccccc1)NO [vorinostat]
In short: as §1

[13] = compound: O=C(O)c1ccc2c(c1)nc(Nc1cccc(Cl)c1)c1ccncc12 [silmitasertib]
In short: as §1

[14] = compound: O=C1NC(=O)C(c2cnc3ccccn23)=C1c1cn2c3c(cc(F)cc13)CN(C(=O)N1CCCCC1)CC2
In short: as §1

[15] = compound: c1cn2cc(-c3ccc4cn[nH]c4c3)nc(Nc3ccc(N4CCOCC4)cc3)c2n1 [entospletinib]
In short: as §1

Sequence of UniProt Q9H6P5 (Q9H6P5 whole entry, looked up): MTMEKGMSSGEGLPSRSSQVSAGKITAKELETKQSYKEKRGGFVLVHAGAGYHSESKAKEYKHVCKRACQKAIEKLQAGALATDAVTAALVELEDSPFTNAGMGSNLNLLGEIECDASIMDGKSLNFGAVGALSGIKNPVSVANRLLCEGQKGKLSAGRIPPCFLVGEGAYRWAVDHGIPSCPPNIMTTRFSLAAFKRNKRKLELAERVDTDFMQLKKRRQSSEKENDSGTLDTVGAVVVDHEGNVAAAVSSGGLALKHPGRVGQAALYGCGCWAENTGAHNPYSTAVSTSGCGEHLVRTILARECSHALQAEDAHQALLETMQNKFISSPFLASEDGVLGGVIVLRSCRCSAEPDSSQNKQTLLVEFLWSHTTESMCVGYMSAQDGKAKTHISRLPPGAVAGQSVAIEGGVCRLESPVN
Sequence of UniProt Q14139 (Q14139 whole entry, looked up): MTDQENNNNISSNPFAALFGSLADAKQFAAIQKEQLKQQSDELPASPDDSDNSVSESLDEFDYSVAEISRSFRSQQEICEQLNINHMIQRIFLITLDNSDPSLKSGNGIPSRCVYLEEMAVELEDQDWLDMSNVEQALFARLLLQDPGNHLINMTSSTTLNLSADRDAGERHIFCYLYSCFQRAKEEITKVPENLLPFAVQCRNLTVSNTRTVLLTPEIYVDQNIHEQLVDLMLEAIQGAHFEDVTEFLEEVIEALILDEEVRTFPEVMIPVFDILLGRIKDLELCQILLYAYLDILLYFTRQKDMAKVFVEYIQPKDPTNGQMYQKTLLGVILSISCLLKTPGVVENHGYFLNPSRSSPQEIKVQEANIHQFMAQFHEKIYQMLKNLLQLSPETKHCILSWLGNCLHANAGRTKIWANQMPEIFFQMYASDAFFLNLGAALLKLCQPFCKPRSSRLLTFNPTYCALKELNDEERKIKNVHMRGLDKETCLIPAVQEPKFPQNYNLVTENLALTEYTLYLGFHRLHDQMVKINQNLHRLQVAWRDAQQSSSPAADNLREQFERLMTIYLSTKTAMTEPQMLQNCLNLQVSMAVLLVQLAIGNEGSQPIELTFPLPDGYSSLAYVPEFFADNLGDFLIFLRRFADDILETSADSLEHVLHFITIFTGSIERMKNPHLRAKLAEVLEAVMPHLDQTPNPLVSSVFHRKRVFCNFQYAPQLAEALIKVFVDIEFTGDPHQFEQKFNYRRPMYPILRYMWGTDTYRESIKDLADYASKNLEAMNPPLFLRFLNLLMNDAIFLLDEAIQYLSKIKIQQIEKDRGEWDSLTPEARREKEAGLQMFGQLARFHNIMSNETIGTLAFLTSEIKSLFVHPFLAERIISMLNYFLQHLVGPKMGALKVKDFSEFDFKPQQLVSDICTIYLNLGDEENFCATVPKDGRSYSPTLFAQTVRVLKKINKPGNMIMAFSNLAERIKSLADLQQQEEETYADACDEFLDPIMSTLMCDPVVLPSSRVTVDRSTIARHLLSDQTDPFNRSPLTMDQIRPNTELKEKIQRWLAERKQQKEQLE
Sequence of UniProt P67936 (P67936 whole entry, looked up): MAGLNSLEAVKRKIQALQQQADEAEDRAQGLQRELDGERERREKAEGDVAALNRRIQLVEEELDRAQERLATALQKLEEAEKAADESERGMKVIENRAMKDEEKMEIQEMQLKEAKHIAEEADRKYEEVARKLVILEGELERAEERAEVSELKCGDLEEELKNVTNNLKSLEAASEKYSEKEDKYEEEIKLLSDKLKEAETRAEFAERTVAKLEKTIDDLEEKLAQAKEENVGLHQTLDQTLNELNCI
Sequence of UniProt Q96S44 (Q96S44 whole entry, looked up): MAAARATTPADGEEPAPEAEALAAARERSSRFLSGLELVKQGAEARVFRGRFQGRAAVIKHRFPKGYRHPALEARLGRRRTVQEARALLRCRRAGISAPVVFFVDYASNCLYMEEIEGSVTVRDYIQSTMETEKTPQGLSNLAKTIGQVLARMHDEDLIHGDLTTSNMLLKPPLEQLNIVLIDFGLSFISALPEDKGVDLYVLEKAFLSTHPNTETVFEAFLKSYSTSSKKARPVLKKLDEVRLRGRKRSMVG
Sequence of UniProt Q9BZL1 (Q9BZL1 whole entry, looked up): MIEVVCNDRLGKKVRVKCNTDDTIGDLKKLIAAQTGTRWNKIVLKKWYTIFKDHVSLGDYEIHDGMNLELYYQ
Sequence of UniProt O60637 (O60637 whole entry, looked up): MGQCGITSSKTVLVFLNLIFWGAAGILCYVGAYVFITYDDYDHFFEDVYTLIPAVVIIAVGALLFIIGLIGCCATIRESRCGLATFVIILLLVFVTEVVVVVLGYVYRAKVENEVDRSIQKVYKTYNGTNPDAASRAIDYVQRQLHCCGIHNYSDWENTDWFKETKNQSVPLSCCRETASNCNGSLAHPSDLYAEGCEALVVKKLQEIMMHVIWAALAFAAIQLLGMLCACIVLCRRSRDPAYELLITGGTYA
Sequence of UniProt Q9BZV1 (Q9BZV1 whole entry, looked up): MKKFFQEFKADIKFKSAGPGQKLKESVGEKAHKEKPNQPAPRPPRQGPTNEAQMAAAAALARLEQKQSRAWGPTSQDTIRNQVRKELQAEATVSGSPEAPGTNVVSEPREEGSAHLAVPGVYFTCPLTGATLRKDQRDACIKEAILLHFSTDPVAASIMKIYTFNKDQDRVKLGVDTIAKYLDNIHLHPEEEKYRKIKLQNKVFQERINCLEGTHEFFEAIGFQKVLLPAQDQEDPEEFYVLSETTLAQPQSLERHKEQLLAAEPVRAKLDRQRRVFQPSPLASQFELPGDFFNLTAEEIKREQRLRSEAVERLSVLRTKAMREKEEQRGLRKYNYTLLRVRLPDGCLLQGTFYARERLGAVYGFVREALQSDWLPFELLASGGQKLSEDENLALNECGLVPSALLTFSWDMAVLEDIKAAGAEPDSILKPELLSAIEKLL
Sequence of UniProt Q6Q0C0 (Q6Q0C0 whole entry, looked up): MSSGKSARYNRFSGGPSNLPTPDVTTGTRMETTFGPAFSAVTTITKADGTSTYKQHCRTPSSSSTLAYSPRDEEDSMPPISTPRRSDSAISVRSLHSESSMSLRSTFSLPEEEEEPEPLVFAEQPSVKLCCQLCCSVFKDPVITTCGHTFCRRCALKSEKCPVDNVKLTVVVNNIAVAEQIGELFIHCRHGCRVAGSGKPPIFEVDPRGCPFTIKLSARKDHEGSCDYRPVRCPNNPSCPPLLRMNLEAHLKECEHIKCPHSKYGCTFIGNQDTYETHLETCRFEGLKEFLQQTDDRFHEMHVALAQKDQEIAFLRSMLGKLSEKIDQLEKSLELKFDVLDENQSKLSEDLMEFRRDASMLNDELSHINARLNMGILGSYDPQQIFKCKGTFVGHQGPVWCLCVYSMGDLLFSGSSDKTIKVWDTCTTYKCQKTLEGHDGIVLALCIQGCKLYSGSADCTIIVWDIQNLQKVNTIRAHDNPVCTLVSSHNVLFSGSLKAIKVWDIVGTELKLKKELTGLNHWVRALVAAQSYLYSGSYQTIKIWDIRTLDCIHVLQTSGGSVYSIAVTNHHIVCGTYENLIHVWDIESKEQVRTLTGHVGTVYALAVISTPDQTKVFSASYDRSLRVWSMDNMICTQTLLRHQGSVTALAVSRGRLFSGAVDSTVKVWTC
Sequence of UniProt Q96RT8 (Q96RT8 whole entry, looked up): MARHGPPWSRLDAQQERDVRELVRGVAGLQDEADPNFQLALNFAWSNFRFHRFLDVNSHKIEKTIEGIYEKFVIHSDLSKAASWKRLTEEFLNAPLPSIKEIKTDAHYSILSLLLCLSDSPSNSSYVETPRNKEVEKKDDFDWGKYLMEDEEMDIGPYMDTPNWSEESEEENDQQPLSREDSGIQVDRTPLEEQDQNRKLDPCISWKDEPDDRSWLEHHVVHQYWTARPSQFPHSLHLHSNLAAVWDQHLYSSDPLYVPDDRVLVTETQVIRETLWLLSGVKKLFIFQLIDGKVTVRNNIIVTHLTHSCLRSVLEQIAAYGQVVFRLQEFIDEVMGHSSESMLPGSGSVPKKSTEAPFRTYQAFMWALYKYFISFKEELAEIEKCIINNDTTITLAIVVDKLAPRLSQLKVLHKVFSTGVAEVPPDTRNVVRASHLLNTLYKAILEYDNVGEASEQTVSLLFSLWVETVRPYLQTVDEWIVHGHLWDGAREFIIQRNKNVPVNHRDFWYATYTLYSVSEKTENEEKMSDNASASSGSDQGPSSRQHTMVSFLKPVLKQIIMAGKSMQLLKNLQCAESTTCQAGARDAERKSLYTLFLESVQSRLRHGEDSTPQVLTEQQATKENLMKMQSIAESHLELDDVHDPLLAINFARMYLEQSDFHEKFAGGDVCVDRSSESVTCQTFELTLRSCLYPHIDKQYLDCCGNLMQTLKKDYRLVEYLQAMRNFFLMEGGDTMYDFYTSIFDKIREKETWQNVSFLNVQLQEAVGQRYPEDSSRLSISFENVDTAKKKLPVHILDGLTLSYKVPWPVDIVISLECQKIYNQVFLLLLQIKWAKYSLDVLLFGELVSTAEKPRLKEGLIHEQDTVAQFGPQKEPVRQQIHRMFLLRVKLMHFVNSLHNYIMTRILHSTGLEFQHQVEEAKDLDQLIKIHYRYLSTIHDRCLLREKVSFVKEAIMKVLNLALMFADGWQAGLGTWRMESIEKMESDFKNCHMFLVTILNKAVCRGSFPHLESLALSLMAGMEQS
Sequence of UniProt A6NHL2 (A6NHL2 whole entry, looked up): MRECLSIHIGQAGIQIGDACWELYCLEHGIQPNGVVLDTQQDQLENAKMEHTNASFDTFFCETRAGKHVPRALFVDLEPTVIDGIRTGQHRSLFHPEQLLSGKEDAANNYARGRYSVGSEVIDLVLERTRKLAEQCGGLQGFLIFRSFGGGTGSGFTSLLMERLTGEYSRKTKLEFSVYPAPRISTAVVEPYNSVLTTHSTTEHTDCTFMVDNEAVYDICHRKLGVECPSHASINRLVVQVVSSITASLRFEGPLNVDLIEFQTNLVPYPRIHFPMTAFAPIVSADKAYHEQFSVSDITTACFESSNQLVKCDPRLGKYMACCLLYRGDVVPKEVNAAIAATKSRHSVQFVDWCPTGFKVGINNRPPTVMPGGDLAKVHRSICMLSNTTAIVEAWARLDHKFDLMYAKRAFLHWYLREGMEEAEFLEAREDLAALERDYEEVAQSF

Row | Target | log2 fold change [1] | log2 fold change [2] | log2 fold change [3] | log2 fold change [4] | log2 fold change [5] | log2 fold change [6] | log2 fold change [7] | log2 fold change [8] | log2 fold change [9] | log2 fold change [10] | log2 fold change [11] | log2 fold change [12] | log2 fold change [13] | log2 fold change [14] | log2 fold change [15]
1 | UBXN6 (UniProt Q9BZV1) | -0.033 | 0.042 | 0.017 | -0.065 | 0.046 | 0.028 | 0.016 | 0.013 | 0.068 | -0.013 | 0.04 | -0.28 (active) | 0.018 | -0.026 | -0.009
2 | TUBAL3 (UniProt A6NHL2) | 0.068 | -0.189 | -0.074 | 0.103 | 0.082 |  | 0.141 |  | -0.025 | -0.142 | 0.083 | -0.195 | 0.069 |  | -0.026
3 | TTC12 isoform 2 (UniProt Q9H892) | -0.128 | -0.073 | -0.143 | 0.018 | 0.004 | 0.033 | 0.075 | 0.007 | -0.041 | -0.073 | -0.01 | -0.163 | 0.078 | -0.058 | -0.03
4 | U2AF1L5 (UniProt P0DN76) | -0.033 | 0.061 | -0.012 | 0.077 | 0.026 |  | -0.01 |  | 0.009 | -0.022 |  | -0.363 | -0.069 |  | 0.016
5 | TXNRD2 (UniProt Q9NNW7) | 0.063 | 0.008 | 0.039 | 0.071 | 0.015 | -0.017 | -0.005 | -0.023 | -0.006 | -0.05 | -0.016 | 0.125 | -0.025 | 0.029 | 0.023
6 | UBL5 (UniProt Q9BZL1) | 0.028 | 0.154 | 0.036 | 0.018 | 0.027 | 0.341 (active) | 0.031 | -0.149 |  | -0.013 | -0.027 | -0.078 | 0.065 | 0.077 | -0.049
7 | TSPAN3 (UniProt O60637) | 0.004 | -0.003 | 0.118 | -0.199 | 0.033 |  | -0.032 |  | -0.098 | 0.015 | -0.124 | 0.105 | -0.056 |  | -0.005
8 | UBE4A isoform 2 (UniProt Q14139) | 0.023 | -0.009 | -0.075 | -0.022 | 0.026 | -0.018 | -0.003 | 0.054 | 0.002 | 0.017 | 0.007 | -0.257 (active) | 0.019 | 0.029 | 0.026
9 | TP53RK (UniProt Q96S44) | 0.011 | 0 | 0.052 | 0.047 | 0.057 | 0.002 | 0.048 | 0.021 | 0.041 | -0.013 | -0.017 | 0.049 | -0.19 | -0.014 | 0.031
10 | UBAP2 (UniProt Q5T6F2) | -0.093 | 0.008 | -0.042 | 0.021 | -0.023 | -0.008 | -0.073 | 0.019 | 0.016 | 0.029 | 0.031 | 0.03 | -0.007 | 0 | -0.013
11 | TPM4 isoform 2 (UniProt P67936) | 0.052 | -0.048 | 0.059 | 0.076 | -0.011 | 0.122 | 0.024 | -0.039 | 0.029 | 0.02 | 0.02 | 0.082 | -0.016 | -0.014 | 0.02
12 | UBP1 (UniProt Q9NZI7) | -0.019 | -0.039 | 0.008 | 0.05 | 0.002 | -0.125 | -0.084 | 0.01 | 0.008 | -0.058 | -0.002 | -0.182 | 0.008 | -0.01 | -0.002
13 | TUBGCP5 (UniProt Q96RT8) | 0.024 | 0.04 | 0.119 | 0.048 | -0.094 | 0.203 | 0.012 | 0.077 | -0.68 (active) |  | -0.029 |  |  | 0.042 | -0.105
14 | UFSP2 (UniProt Q9NUQ7) | -0.004 | -0.015 | 0.007 | -0.038 | -0.002 | 0.004 | -0.001 | 0.016 | 0.002 | -0.035 | -0.029 | 0.342 (active) | 0.001 | -0.021 | -0.012
15 | TASP1 (UniProt Q9H6P5) | -0.319 | -0.062 | -0.124 | 0.077 | -0.003 | -0.094 | 0.089 | 0.046 | -0.053 | -0.056 |  | 0.481 (active) | -0.018 | 0.029 | 0.21
16 | TK1 (UniProt K7ERV3) | -0.024 | -0.134 | -0.114 | 0.086 | 0.02 | -0.059 | 0.059 | 0.122 |  | -0.016 | -0.018 | 0.086 | 0.01 | -0.014 | -0.013
17 | TLE3 isoform 5 (UniProt Q04726) | 0.142 | -0.174 | -0.007 | -0.06 | 0.028 | -0.102 | 0.05 | -0.009 | 0.024 | 0.058 |  | 0.144 | 0.019 | -0.058 | -0.002
18 | TFPI (UniProt P10646) | -0.076 | 0.04 |  | -0.035 |  | -0.088 | -0.025 | -0.067 | 0.035 | 0.02 | 0.067 | 0.106 | 0.01 | -0.063 | -0.057
19 | TRAPPC12 (UniProt Q8WVT3) | -0.007 | 0.025 | 0.024 | -0.05 | 0.038 | 0.003 | 0.039 | -0.018 | -0.007 | 0.013 | 0.032 | -0.258 (active) | 0.005 | 0.043 | -0.001
20 | TRAF7 (UniProt Q6Q0C0) | 0.16 | 0.027 | -0.005 | 0.154 | 0.163 | -0.035 | -0.1 | -0.033 |  |  | 0.052 |  |  | 0.059 | 0.058
21 | TRIM56 (UniProt Q9BRZ2) | 0.033 | 0.031 | -0.073 | -0.006 | 0.017 | -0.043 | -0.048 | 0.005 | -0.01 | 0.007 | -0.022 | -0.428 (active) | -0.043 | -0.016 | -0.004
22 | TJP1 (UniProt G3V1L9) | 0.093 | 0.051 | 0.083 | 0.11 | -0.139 | 0.137 | -0.078 | 0.022 |  | -0.08 | -0.044 | -0.484 (active) | -0.061 | 0.127 | 
